Results taken from PubChem BioAssay.
Entries with a potency or affinity are not part of this list. Records with an inconclusive call do not appear. Calls of active or inactive are those of the source.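 The calls were made as follows, unless noted: active = fitted half-maximal concentration for viability loss no higher than twice the top valid dose, in every repeat run; inconclusive = repeat runs disagree, flat partial loss, or poor curve fit; inactive = the rest.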

How the values were obtained:
[1] = RMG-1 ovarian cancer cell viability loss – cherry-pick, dose response (AID 687029;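 active = signal drop whose fitted half-maximal concentration is at most twice the top valid dose, in every test run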;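 also: cells exposed to compound for 96 hours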)
[2] = IOSE-T80 viability loss, PAX8-independent line – cell-based, cherry-pick, selectivity assay for PAX8 inhibitor project, dose response (AID 687032);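 also: cells exposed to compound for 96 h before reading; 0% = neutral control wells and -100% = 2 µM mitoxantrone kill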
[3] = CMV-driven luciferase expression suppression in HEK293 – cell-based, luminescence, dry powder, counter-screen for Pax8 inhibitor project, dose response (AID 743020;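 active = signal-lowering compounds whose fitted half-maximal concentration is at or below twice the top tested dose in every run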;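 also: HEK293 cells stably expressing the CMV luciferase reporter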)
[4] = general cell-killing toxicity readout – plate reader, dry powder samples, cytotoxicity control for PAX8 inhibitor project, dose response (AID 743021; call rule not given here)

Measured: activity change, negative = inhibition

CC(OC(=O)c1ccc(S(C)(=O)=O)c([N+](=O)[O-])c1)C(=O)NC1C2CC3CC(C2)CC1C3 (stereo not given)
inactive: [1] | [2]

CC(C)CN1CCN(C(=O)COC(=O)c2ccc(S(C)(=O)=O)c([N+](=O)[O-])c2)CC1
inactive: [1] | [2] | [3]

O=C1C=CC(=O)c2c(O)c(N3CCN(CCOCCO)CC3)c(Br)c(O)c21
inactive: [1] | [2] | [3]

COc1ccccc1C#Cc1ccc([C@H]2[C@@H](CO)N(C(=O)C3CCCCC3)[C@H]2C#N)cc1
inactive: [1] | [2] | [3]

Cc1nn(-c2nc3ccccc3[nH]2)c(=O)c2ccccc12
inactive: [1] | [2] | [3]

O=C(Nc1cccc(NC(=O)c2ccc([N+](=O)[O-])o2)c1)c1ccco1
inactive: [1] | [2] | [3]

COc1cccc(N(C(=O)c2ccco2)c2nc(-c3sc(NC(=O)c4ccco4)nc3C)cs2)c1
inactive: [1] | [2] | [3]

C#CCN(C[C@@H]1[C@@H](OC(=O)NCCCCCC)[C@@H](OC(=O)NCCCCCC)Cn2c(=O)ccc(=O)n21)S(=O)(=O)c1ccc(C)cc1
inactive: [1] | [2] | [3]

CS(=O)(=O)c1ccc(C(=O)OCC(=O)N2CCN(CCC3CCCCC3)CC2)cc1[N+](=O)[O-]
inactive: [1] | [2] | [3]

COc1ccc(C(=O)NNC(=O)c2ccccn2)cc1
inactive: [1] | [2] | [3]

O=C(CCl)N=c1sccn1Cc1ccccc1Cl
inactive: [1] | [2] | [3]

COc1ccc(S(=O)(=O)/N=C2\C=C(Nc3ccc(O)cc3)C(=O)c3ccccc32)cc1
inactive: [1] | [2] | [3]

C=C1CCc2c([nH]c3ccc(OCC(C)C)cc23)C1=O
inactive: [1] | [2] | [3]

C=C1CC(Cn2cc(Br)c(=O)[nH]c2=O)(c2ccc(-c3ccccc3)cc2)OC1=O (stereo not given)
inactive: [1] | [2] | [3]

CN(C[C@H]1N[C@@H](CO)[C@@H]1c1ccc(C2=CCCC2)cc1)C(=O)c1ccc(F)cc1
inactive: [1] | [2] | [3] 0.4% [at 8 µM]

O=C(CC1SC(=Nc2cccc3ccccc23)N(Cc2ccccn2)C1=O)Nc1ccccc1Br (stereo not given)
inactive: [1] | [2] | [3]

Cc1cc(N/N=C/c2ccc(O)c(C)c2O)nc(-c2ccccc2O)n1
inactive: [1] | [2] | [3]

COC(=O)C1=C(SC)N(c2ccccc2)C(c2ccccc2)CC1=O (stereo not given)
inactive: [1] | [2] | [3]

COc1ccc(C#Cc2ccc([C@@H]3[C@H](CO)N4CCCCN(C(=O)Nc5cccc(F)c5)C[C@@H]34)cc2)cc1
inactive: [1] | [2] | [3]

COc1ccccc1-c1ccc(OCCCN2CCC(C(O)(c3ccccc3)c3ccccc3)CC2)cc1
inactive: [1] | [2] | [3]

O=S(=O)(c1ccc2c(c1)C(=NO)c1cc(S(=O)(=O)N3CCCCC3)ccc1-2)N1CCCCC1
inactive: [1] | [2] | [3]

CC1(C)CC(=O)C=C(C#CC2(O)CCCCC2)C1
inactive: [1] | [2] | [3]

O=C(NC1CCCCC1)C(c1cccnc1)N(C(=O)CCl)c1ccccc1Cl (stereo not given)
inactive: [1] | [2] | [3]

COc1ccccc1C(=O)Nc1nc2ccccc2s1
inactive: [1] | [2] | [3]

O=C(OCc1ccccc1)N(CCCCN(CCCNCc1ccccc1)C(=O)OCc1ccccc1)CCCNCc1ccccc1
inactive: [1] | [2] | [3]

COc1cccc(/C=C2/Sc3ccc(C(=O)NCCN4CCCCCC4)cc3NC2=O)c1
inactive: [1] | [2] | [3]

COc1ccc(C(C(=O)NC2CCCCC2)N(C(=O)CCl)c2cccc(Cl)c2)cc1 (stereo not given)
inactive: [1] | [2] | [3]

COc1ccc(/C=C/c2nc3ccccc3n2C)cc1
inactive: [1] | [2] | [3]

CCSc1ccc(-c2cc(NC=O)c3ncc(-c4cccc(C(=O)NCCN(C)C)c4)n3c2)cc1
inactive: [1] | [2] | [3]

C[C@H](CO)N1C[C@H](C)[C@@H](CN(C)C(=O)Nc2ccc3c(c2)OCO3)Oc2cc(C#Cc3ccncc3)ccc2S1(=O)=O
inactive: [1] | [2] | [3]

COc1ccc(C(C(=O)NC2CCCCC2)N(C(=O)CCl)c2ccc(C)cc2)cc1 (stereo not given)
inactive: [1] | [2] | [3]

O=C(O)c1ccc(N/N=C/c2ccc3nccnc3c2)cc1
inactive: [1] | [2] | [3]

CCOc1ccccc1NC(=O)c1nc(S(=O)(=O)Cc2ccccc2)ncc1Cl
inactive: [1] | [2] | [3]

COC(=O)C1=C(C)N(Cc2cccc(C(F)(F)F)c2)C(=NCC2CC2)NC1c1cccc(C(F)(F)F)c1 (stereo not given)
inactive: [1] | [2] | [3]

Cc1cccc(N(Cc2ccccc2)C(=O)CCl)c1
inactive: [1] | [2] | [3]

Cc1ccc2c(CC(=O)OCC(=O)Nc3ccc(Cl)cn3)coc2c1
inactive: [1] | [2] | [3]

CC[C@@H](C(=O)[C@@H](C)[C@@H](O)[C@H](C)CCc1ccc(C)c(O)c1C(=O)O)[C@H]1O[C@](CC)([C@H]2CC[C@](O)(CC)[C@H](C)O2)C[C@@H]1C
inactive: [1] | [2] | [3]

COC(=O)[C@@H]1Cc2c([nH]c3ccccc23)C(C)(C)N1C(=O)CCl
inactive: [1] | [2] | [3]

CCN1CCN(Cc2ccc(NC(=O)c3cc(NC(=O)c4cncc(-c5ccc(C#N)cc5)c4)cc(OC)c3)cc2C(F)(F)F)CC1
inactive: [1] | [2] | [3]

COc1cccc(/C=N/Nc2ccc(C(=O)O)cc2)c1O
inactive: [1] | [2] | [3]

O=C(C[C@@H]1C/C=C/CC[C@H](Cc2ccc(F)cc2)C(=O)OC[C@@H](Cc2ccccc2)NC1=O)N[C@H](CO)Cc1ccccc1
inactive: [1] | [2] | [3]

Cc1ccc2c(c1C)-c1c(ccc(C)c1C)C(=O)C2=O
inactive: all assays above

CCO[C@H]1OC(C(=O)N2CCN(Cc3ccccc3)CC2)=C[C@@H](c2ccc(C(F)(F)F)cc2)[C@@H]1CCCO
inactive: all assays above

O=C1c2c(O)ccc(O)c2C(=O)c2c(NCCNCCO)ccc(NCCNCCO)c21
inactive: all assays above

COc1ccccc1N1CCN(Cc2cc(Br)c(O)c3ncccc23)CC1
inactive: all assays above

C=CCC[C@H](Cc1ccc(F)cc1)C(=O)OC[C@H](Cc1c[nH]c2ccccc12)NC(=O)[C@H](CC=C)CC(=O)N(CCO)Cc1ccccc1
inactive: all assays above

O=C(Nc1ccc(Cl)cc1)Nc1ccc(N2CCCC2)c(S(=O)(=O)Nc2ccccc2Cl)c1
inactive: all assays above

Cc1ccc(S(=O)(=O)N2CCCCC2)cc1NC(=O)Cc1c[nH]c2ccccc12
inactive: all assays above
